The whole screen tested about 140,000 compounds, of which about 860 (0.61%) were called active. Only a selection was taken, and actives are over-represented in it overall. Values without a mark were called inactive. Cut-off read from the data, not from the text of the source: active = inhibition above about 25%; inactive = the rest.

For this test, the target named is E3 ubiquitin-protein ligase RBX1 (Homo sapiens) + Cullin-1 (Homo sapiens) (UniProt P62877+Q13616). The test can be described thus: blocks human RBX1-Cullin-1 di-ubiquitin formation (AID 1347404). Particulars: in vitro K48 di-Ub FRET, acceptor:donor ratio, 45 min; at 10 µM; hits give high values.
E3 ubiquitin-protein ligase RBX1 (Homo sapiens) + Cullin-1 (Homo sapiens), sequence (P62877 whole entry, looked up): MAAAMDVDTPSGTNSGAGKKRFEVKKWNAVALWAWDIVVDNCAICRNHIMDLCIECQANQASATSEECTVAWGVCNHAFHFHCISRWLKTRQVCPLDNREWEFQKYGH
E3 ubiquitin-protein ligase RBX1 (Homo sapiens) + Cullin-1 (Homo sapiens), sequence (Q13616 whole entry, looked up): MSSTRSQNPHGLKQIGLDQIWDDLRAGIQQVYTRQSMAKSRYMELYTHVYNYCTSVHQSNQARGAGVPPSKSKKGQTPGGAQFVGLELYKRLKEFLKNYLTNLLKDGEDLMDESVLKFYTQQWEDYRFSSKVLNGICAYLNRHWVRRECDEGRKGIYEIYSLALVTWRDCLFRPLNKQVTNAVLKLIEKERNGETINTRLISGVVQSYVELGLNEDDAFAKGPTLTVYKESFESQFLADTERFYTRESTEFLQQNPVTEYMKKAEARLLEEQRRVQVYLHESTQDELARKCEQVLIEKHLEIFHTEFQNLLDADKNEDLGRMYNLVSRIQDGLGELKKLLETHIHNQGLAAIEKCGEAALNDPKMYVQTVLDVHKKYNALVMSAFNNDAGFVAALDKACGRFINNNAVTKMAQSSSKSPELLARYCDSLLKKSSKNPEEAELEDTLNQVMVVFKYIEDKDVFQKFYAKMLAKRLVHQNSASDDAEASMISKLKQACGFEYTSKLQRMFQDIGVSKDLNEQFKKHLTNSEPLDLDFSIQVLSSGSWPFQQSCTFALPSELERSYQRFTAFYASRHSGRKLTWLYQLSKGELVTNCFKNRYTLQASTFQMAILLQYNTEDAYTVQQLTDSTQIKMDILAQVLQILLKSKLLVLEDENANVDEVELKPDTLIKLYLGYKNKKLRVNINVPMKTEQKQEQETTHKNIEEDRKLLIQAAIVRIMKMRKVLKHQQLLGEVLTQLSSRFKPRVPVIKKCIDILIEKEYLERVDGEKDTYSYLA
Broadly, the inhibition is the relative decrease from the control value, in per cent. Regarding `N#CC1C(=N)OC2=C(C(=O)CCC2)C1c1ccsc1` (centres undefined), the inhibition is 6.79%.
As for `Cc1noc(C)c1C(=O)Nc1ccc(C(F)(F)F)cc1`, the inhibition is 1.67%.
With `Fc1cc(Br)cc2c1NC(c1ccccc1C(F)(F)F)C1CC=CC21` (centres undefined), the inhibition is 1.76%.
As for `COC(=O)C1=C(C)O[C@]23CCC[C@]12CC(=O)C3`, the inhibition is 2.4%.
For `COC(=O)c1ccccc1NC(=O)CCCC(=O)OCC(=O)c1ccc(Br)cc1` the value was 1.86%; for `CC(=O)Nc1ccc(OC(=O)c2cccc(C)c2)cc1`, -0.55%.
For the compound `COc1ccccc1NC(=O)NC1CC(=O)N(CC(C)(C)C)C1` (centres undefined), the inhibition was -2.73%.
For the compound `O=C(/C=C/c1ccccc1)Oc1cccc(C(=O)Nc2nc3ccccc3[nH]2)c1`, the inhibition is 14.2%.
For `CC1(C)N=C(SCc2ccccc2Cl)c2ccccc2N1`, the inhibition is -9.73%.
Consider `Cc1ccc(C2Oc3ccccc3C3CC(c4cccs4)=NN32)o1` (centres undefined), for which the inhibition was 0.171%.
Consider `O=C(COc1ccccc1Cl)Nc1nncs1`, for which the inhibition is 2.7%.
Turning to `c1cc2nsnc2cc1CN1CCCC(Nc2ccc3c(c2)OCO3)C1` (centres undefined), the inhibition is 2.61%.
Turning to `COCCN(C)C(=O)c1cc(NC(=O)c2ccccc2)cc2ncn(C3CCCC3)c12`, the inhibition was 12.6%.
With `Cc1ccc(C)c(NC(=O)NC2CCCc3ccccc32)c1` (centres undefined), the inhibition is -5.58%.
For `C=CCNC(=O)C1CCN(S(=O)(=O)N(C)C)CC1` the value was 8.77%; for `Cc1ccc(N=C2S/C(=C\c3cc(Cl)ccc3O)C(=O)N2C)cc1C`, -0.425%.
As for `N=C1/C(=C/c2cccc(OC(=O)c3ccc(Cl)cc3)c2)C(=O)N=C2SC(c3cccs3)=NN12`, the inhibition is 49.6% (active).
As for `Clc1ccccc1CSc1nnc(-c2ccco2)c(-c2ccco2)n1`, the inhibition is 101% (active).
On to `CCOc1cccc(CC(=O)N2CCc3c([nH]c4ccccc34)C2c2ccc(F)cc2)c1OCC` (centres undefined), for which the inhibition was 1.07%.
As for `COc1ccc2c(c1)OC(C)CN(Cc1ccc3cccnc3c1)C2` (centres undefined), the inhibition was 1.92%.
Consider `Cc1ccc(-c2csc(NNC(=O)c3ccccc3)n2)cc1`, for which the inhibition is -5.78%.
Consider `COc1ccc(C(=O)Nc2ccc3nc(N4CCCCC4)cc(C)c3c2)cc1OC`, for which the inhibition is -8.5%.
Take `CCC(NC1CCN(c2nc(C)c3cc(C)c(C)cc3n2)CC1)c1ccncc1` (centres undefined): the inhibition was 57.6% (active).
Consider `CCOc1cc(Br)c(Br)c(C=Nc2cccc(NC(=O)c3ccc(Cl)cc3Cl)c2)c1O`, for which the inhibition was 13.5%.
For `CCCC(=O)NC(=S)Nc1ccccc1Sc1ncnc2scc(-c3ccccc3)c12` the value was 3.87%; for `O=C(COC(=O)c1cc(Cl)c(Cl)cc1C(=O)OCC(=O)c1ccccc1)c1ccccc1`, 7.68%; for `C=C(C)COc1ccc(NC(C)=O)cc1`, -3.18%.
In the case of `Cc1[nH]nc2c1C(c1cccc(OCc3ccccc3Cl)c1)C(C#N)C(=N)O2` (centres undefined), the inhibition was -9.52%.
Turning to `O=C(Nc1ccc(S(=O)(=O)O)c2cc(S(=O)(=O)O)cc(O)c12)c1ccccc1`, the inhibition was 63.3% (active).
Under `CC(=O)N1N=C(c2ccc(Cl)cc2Cl)CC1c1ccccc1` (centres undefined) stands -1.24%.
Under `CCN(CC1CCCN(CCc2cccc(OC)c2)C1)C1CCN(C(C)=O)CC1` (centres undefined) stands -12.6%.
Regarding `CCN(CC)C(=O)CSc1nc2sc3c(c2c(=O)n1C)CCC3`, the inhibition was 1.01%.
Turning to `CCOC(=O)CNc1nc2ccccc2n2c(C)nnc12`, the inhibition is -3.19%.
Turning to `COc1ccccc1C(=O)Nc1ccnn1C1CCN(Cc2nccn2C)CC1`, the inhibition was 9.37%.
Under `COc1cc(/C=C2\C(=N)N3N=C(Cc4cccs4)SC3=NC2=O)cc(OC)c1OC` stands 6.55%.
Regarding `COC(=O)c1cc2ccccc2n1C`, the inhibition is -2.5%.
Turning to `NC(=O)c1ccccc1NC(=O)c1ccc(CN2CCCCC2)cc1`, the inhibition was 4.02%.
Turning to `CN(C)c1ccc(/C=C2\SC(=N)N(c3nccs3)C2=O)cc1`, the inhibition is -5.77%.
As to `CCN(Cc1nccn1C)C(=O)c1ccc(N(C)CC2CCCCN2C)nc1` (centres undefined), the inhibition is -0.562%.
Turning to `CCc1nccn1CCC(=O)NCc1nc(-c2ccc(NC(=O)c3ccc(COC)o3)cc2)oc1C`, the inhibition is -7.82%.
On to `Cn1c(=O)c2c(nc(SCC(=O)Nc3ccc(OC(F)(F)F)cc3)n2Cc2cccc(Cl)c2)n(C)c1=O`, for which the inhibition is 10%.
In the case of `CCN(CC1CCN(C2CCN(C)CC2)CC1)C(=O)c1occc1C`, the inhibition was 9.69%.
With `Clc1ccc(COn2nnc3ccccc32)cc1Cl`, the inhibition is -0.0969%.
As for `Oc1ccc2oc(SCCOCCOCCOCCSc3cc4cc(O)ccc4o3)cc2c1`, the inhibition was 0.44%.
For `CCOC(=O)C1(CCOC)CCN(Cc2ccc(C#CCCO)cc2)CC1`, the inhibition was -1.32%.
As for `COCCN(CC1CCN(Cc2ccccc2F)CC1)C(=O)CCCN1CCCCC1=O`, the inhibition was 14.5%.
For `O=C(Nc1ccc(S(=O)(=O)O)c2ccccc12)c1ccc(C(=O)Nc2ccc(S(=O)(=O)O)c3ccccc23)cc1` the value was 2.57%.
For the compound `O=C(Nc1ccccc1Cl)c1cc(-c2ccc(Cl)s2)nc2ccccc12`, the inhibition is -7.97%.
In the case of `Cc1ccccc1CS(=O)(=O)N1CCC(Cc2ccccc2)CC1`, the inhibition is 8.78%.
`Cc1ccc(Cl)cc1N1CCN(C(=O)C23CC4CC(CC(C4)C2)C3)CC1`: the inhibition is -7.78%.
On to `CCCOc1ccccc1/C=C1\C(=O)NN(c2cccc(Br)c2)C1=O`, for which the inhibition was 20%.
For `CSc1ccc(C2C3=C(CCCC3=O)OC(=N)C2C#N)cc1` (centres undefined) the value was 3.66%.
For `Nc1c(S(=O)(=O)O)cc(Nc2ccc(-c3ccc(Nc4cc(S(=O)(=O)O)c(N)c5c4C(=O)c4ccccc4C5=O)cc3)cc2)c2c1C(=O)c1ccccc1C2=O` the value was 94.8% (active); for `COc1ccc2nc(SCC#CCSc3nc4ccc(OC)cc4[nH]3)[nH]c2c1`, 7.63%; for `Cc1cc(C)cc(N2CC(C(=O)N3CCc4ccccc4C3)CC2=O)c1` (centres undefined), 6.46%.
`O=C(Nc1cccc(Cl)c1)C(=S)NCc1ccco1`: the inhibition was 3.18%.
`O=C(O)c1cccc(N2N=C(c3ccc4c5c(cccc35)C(=O)N(c3ccccc3)C4=O)CC2c2ccccc2)c1` (centres undefined): the inhibition was 44.6% (active).
As for `COc1ccccc1-c1nc(CN2CCCC2c2n[nH]c(=O)[nH]2)c(C)o1` (centres undefined), the inhibition is -4.69%.
Under `O=C([O-])c1ccc(C[n+]2c3ccccc3n3nc4c(cc32)c2cccc3cccc4c32)cc1` stands -16.8%; under `COc1cc(OC)c(OC)cc1CN1CC[C@@H](N2CCC(O)CC2)[C@H](O)C1`, 13%; under `Nc1nnnn1/N=C/c1ccc([N+](=O)[O-])o1`, 5.46%.
In the case of `Cn1c(CC(=O)c2ccc(F)cc2)nccc1=O`, the inhibition is 2.65%.
As for `CCOC(=O)c1cnc2c(C)cc(Cl)cc2c1N1CCN(Cc2ccccc2)CC1`, the inhibition is -3.19%.
On to `Cc1ccc(N2C(=O)/C(=C\c3ccc(Cl)cc3)SC2=S)cc1`, for which the inhibition was 8.97%.
Consider `CCn1c2ccccc2c2cc(NS(=O)(=O)c3ccc(Cl)nc3)ccc21`, for which the inhibition was -11.1%.
Take `CCOc1cccc2c1N[C@@H](c1ccc(C(=O)O)cc1)[C@H]1CC=C[C@@H]21`: the inhibition was 68.9% (active).
For the compound `CCCCNC(=O)c1nnn(-c2ccccc2)c1C`, the inhibition was 9.64%.
With `CC(=O)Nc1cc(C)ccc1[N+](=O)[O-]`, the inhibition is -2.27%.
Under `Nc1scc2c1c(=O)oc1ccccc12` stands 57% (active); under `O=[N+]([O-])c1ccccc1/C=N/Nc1nc2c(s1)CCCC2`, -4.02%.
As for `CC(C)(C)NS(=O)(=O)Cc1ccc(Cl)cc1Cl`, the inhibition is 7.68%.
In the case of `COc1ccc(OC)c(/C=C/C(=O)c2ccc(OC)c(OC)c2)c1`, the inhibition was -2.06%.
Under `N#CC1C(=N)OC2=C(CCC/C2=C/c2ccoc2)C1c1ccoc1` (centres undefined) stands 50.6% (active).
`O=C(O)c1cc2c(s1)C=Cc1ccccc1C2`: the inhibition is 4.96%.
As for `CCOc1ccc(-n2c(Sc3c(N)c4c5c(sc4[nH]c3=O)CCC5)nnc2-c2nn(C)c(C)c2Cl)cc1`, the inhibition was -4.22%.
For `COc1cccc(C(=O)NC2(C(F)(F)F)C(=O)N=C3C2C(=O)NC(=O)N3c2ccc(C)cc2)c1` (centres undefined), the inhibition is -7.22%.
For `O=C(OCc1ccc(Br)cc1)c1ccccc1C(=O)c1ccccc1` the value was 3.15%.
Under `COc1ccc(C(Nc2cc(C)ccn2)c2ccc3cccnc3c2O)c(OC)c1OC` (centres undefined) stands 2.02%.
In the case of `Cc1ccccc1OC(C)C(=O)Nc1nccs1` (centres undefined), the inhibition is 0.702%.
Under `O=C(Nc1ccccc1O)c1cccc(S(=O)(=O)Nc2ccc(F)cc2)c1` stands 1.23%; under `COc1ccc(N2C(S)=C(C#N)C(=O)NC2c2ccc(-c3ccccc3Cl)o2)cc1` (centres undefined), 24.9%; under `Cc1cnc(Sc2nccn2C)c([N+](=O)[O-])c1`, -1.03%.
On to `CCN(CC)C(=O)c1sc(NC(=O)C(Sc2ccccc2)c2ccccc2)c(C#N)c1C` (centres undefined), for which the inhibition was 2.76%.
With `CCc1ccccc1-c1nc2c(cnn2C)[nH]1`, the inhibition was 5.57%.
Consider `Cc1ccc(C(=O)Nc2ccc(-c3nnc(SCC(=O)Nc4ccc(F)cc4)n3C)cc2)cc1`, for which the inhibition is 2.28%.
Under `Cc1ccc2nc(CNC(=O)Cn3nnnc3CN3CCC(C)CC3)cn2c1` stands -3.66%; under `Cc1cc(OC(C)C(=O)N2CCN(c3ccccc3)CC2)cc(C)c1Cl` (centres undefined), 12.3%.
Under `CCn1c2ccccc2c2cc(C=Nc3cccc(Cl)c3C)ccc21` stands -4.47%.
Take `COc1ccc(C(=O)CC=Nc2ccc(Oc3ccccc3Cl)cc2)cc1OC`: the inhibition is 11.3%.
Regarding `Cc1ccc(C2=NN3C(=N)/C(=C/c4ccco4)C(=O)N=C3S2)cc1`, the inhibition is 34.8% (active).
On to `Cc1nn(-c2ccccc2)c(Cl)c1C1c2c(n[nH]c2-c2ccccc2)OC(=N)C1C#N` (centres undefined), for which the inhibition was -6.2%.
For the compound `Cc1cc(N2C(=O)C(=O)C(C(=O)c3ccc(F)cc3)C2c2ccccc2)no1` (centres undefined), the inhibition was -4.72%.
As to `COc1ccc2c(c1)CCCN2Cn1nc(COc2ccc(C3CCCCC3)cc2)n(C)c1=S`, the inhibition was 0.371%.
Turning to `Cc1ccc(NC(=O)C(=O)NC(=O)c2n[nH]c3c2CCCC3)cc1`, the inhibition was 2.41%.

(Values after PubChem BioAssay AID1347404 (Pan Lab, Icahn School of Medicine at Mount Sinai, 2020).)
